# Data taken from article PMC7819943, “Rice protein-binding microarrays: a tool to detect cis-acting elements near promoter regions in rice”.
# In all, about 68,000 sequences were measured (“fluorescence intensity (a.u.)”: median about 9,100, highest 2% from about 16,000 on). For the sample, the highest values were picked, then their nearest neighbours and some sequences at random.
# Molecular target: OsWRKY34 (Oryza sativa, UniProt Q0JBA9 1-250)
# Test: protein-binding microarray (RPBM); PBS, 2% BSA, 51.3 ng/ul salmon testes DNA, 50 uM zinc acetate, 200 nM TF, 25 C, 1 h; high values mean tight binding
# Details: protein: recombinant; tags: N-terminal polyhistidine and DsRed monomer fusion (pET32a); label: CyDye5-dUTP incorporated in the synthesized complementary strand; 3' TTTTT single-stranded linker to array surface; dsDNA, one strand shown
# How it was run: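 A custom Agilent array was converted to double-stranded form by primer extension with Cy5-dUTP and blocked with 2% BSA. Protein at 200 nM in PBS with 2% BSA, salmon testes DNA and 50 µM zinc acetate was applied for 1 h at 25 °C, followed by washing. The proteins were polyhistidine–DsRed N-terminal fusions of transcription factors, expressed in E. coli BL21-CodonPlus and Ni–NTA-purified. The binding signal is per-feature fluorescence intensity (arbitrary units) from an Axon 4000B scanner.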
# Sequence of OsWRKY34 (Q0JBA9 entry or part of it): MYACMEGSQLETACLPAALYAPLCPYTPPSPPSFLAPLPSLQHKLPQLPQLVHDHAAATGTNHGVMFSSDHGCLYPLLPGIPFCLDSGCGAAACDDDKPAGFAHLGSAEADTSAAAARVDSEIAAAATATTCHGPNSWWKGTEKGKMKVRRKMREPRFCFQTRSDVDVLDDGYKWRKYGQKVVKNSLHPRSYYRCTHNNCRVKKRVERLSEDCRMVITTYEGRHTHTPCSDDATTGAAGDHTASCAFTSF
row,Sequence,binding signal
1,CGCCTCGCGGCAGGCAGCCGAGCTGTCTCCAACCGTGCCGCGGAGTCACCTAGTGCAG,37300 fluorescence intensity (a.u.)
2,TCGTGTTGGTGGTGGTGGTGGTGTGCGGGCGGGCGGGCGCCGGAGTCACCTAGTGCAG,33300 fluorescence intensity (a.u.)
3,ATTAGGGATAACCGTCACTGTTTGTTGCTGTTTTTATGTTCGGAGTCACCTAGTGCAG,9960 fluorescence intensity (a.u.)
4,CTTAGGGTCGGGAAGGGGAGAGGCGGTGGCGGGCGGCTGACGGAGTCACCTAGTGCAG,13400 fluorescence intensity (a.u.)
5,AGTCTGAGCCACCTTTCATTACCCATCCAAGATTCGGTTTCGGAGTCACCTAGTGCAG,8900 fluorescence intensity (a.u.)
6,TTCATTTTCAATTCCCGTCCTCATTCTTCTTATGATATTTCGGAGTCACCTAGTGCAG,8930 fluorescence intensity (a.u.)
7,TTTTTTTCGGTCTCAATATTTTTTTTTCTCACGTCTTTCGCGGAGTCACCTAGTGCAG,10800 fluorescence intensity (a.u.)
8,ACTGGTTTTACACATTATGTGGGCTAACTTAATACTCCTTCGGAGTCACCTAGTGCAG,8040 fluorescence intensity (a.u.)
9,GCTCCCTGCTGCCATATCCTATCATCTCCTCTCTTCCTCTCGGAGTCACCTAGTGCAG,8540 fluorescence intensity (a.u.)
10,AATGAAAAATGGGGATGGGATTGGGATTGAGAAATGAATGCGGAGTCACCTAGTGCAG,9280 fluorescence intensity (a.u.)
11,CCGCTCCGTTTTGTGTCGTTTTGTGTATTTTCTCCACTCACGGAGTCACCTAGTGCAG,17400 fluorescence intensity (a.u.)
12,TCTACTTTTCTCCACTCTTTTGCTATAGGGGCTGGGGTGGCGGAGTCACCTAGTGCAG,14200 fluorescence intensity (a.u.)
13,TATACTCCCTCCATTTCAAAATGTTTGACACCGTTGACTTCGGAGTCACCTAGTGCAG,9590 fluorescence intensity (a.u.)
14,ACGCCGTTGACTTTTTTAAACATGTTTGACTGTTCGTCTTCGGAGTCACCTAGTGCAG,38200 fluorescence intensity (a.u.)
15,CGATTTTTATTTTTCGCCGGATGGGGTTGACTTTTTTTTACGGAGTCACCTAGTGCAG,20900 fluorescence intensity (a.u.)
16,GGATTTTGACTTTTTACTTGCACTGTTTGACTATTCGTCTCGGAGTCACCTAGTGCAG,18600 fluorescence intensity (a.u.)
17,CCGGGACGTGTGCCGCCGCTTAAGCCCGCTCTTTATACGTCGGAGTCACCTAGTGCAG,9690 fluorescence intensity (a.u.)
18,ATTCTCTAAATGTTTGACGCTGTTGACTTTTTAAAACATGCGGAGTCACCTAGTGCAG,16600 fluorescence intensity (a.u.)
19,GTTGGGCTTCCTTATTGGGTTGGGCTACCTGTCTGATTTTCGGAGTCACCTAGTGCAG,16600 fluorescence intensity (a.u.)
20,TTCTTTTCTTTTTTTCTTTGCGGGGATTTCATATAGGATTCGGAGTCACCTAGTGCAG,8510 fluorescence intensity (a.u.)
21,CGTCGATGCCAATACAATAACCATCATCATCATCATCATTCGGAGTCACCTAGTGCAG,8210 fluorescence intensity (a.u.)
22,ACACACTACTACTACTCTTCTCCCTCTCCATCTCTTCCCTCGGAGTCACCTAGTGCAG,8320 fluorescence intensity (a.u.)

row,Sequence,binding signal
1,TCCTCGCCGACGGCGTGCCGGCTCACGTTGCACCTCACCGCGGAGTCACCTAGTGCAG,8210 fluorescence intensity (a.u.)
2,ACAGTACGCTACTATTCATACGCTAAATTTGTCTTTTTTACGGAGTCACCTAGTGCAG,9830 fluorescence intensity (a.u.)
3,TCTGTATATATTACTACTTGCGTTTCTCTTTCTTTCTTCCCGGAGTCACCTAGTGCAG,11000 fluorescence intensity (a.u.)
4,TCTTTGTTATAATTATGGGGTTGGTTTTATTCGTTTTCGACGGAGTCACCTAGTGCAG,21900 fluorescence intensity (a.u.)
5,GCACCCACAGTTCCATGAGACACATAGAAGTTTTACACAACGGAGTCACCTAGTGCAG,10600 fluorescence intensity (a.u.)
6,AGCACCACCACCACCCCAGCGCCTCCTACTCCACCGGCTCCGGAGTCACCTAGTGCAG,8830 fluorescence intensity (a.u.)
7,TTCCTCTACATTCTACGTCCGGTTGGATTTTGCATGCGATCGGAGTCACCTAGTGCAG,8640 fluorescence intensity (a.u.)
8,GTTGAAGTTTTTGGCAGGGGTTAGTTTCGAAATAAGTTTTCGGAGTCACCTAGTGCAG,8170 fluorescence intensity (a.u.)
9,AACTTCGCAAGAGGCATGCTCTCCAGCCTCAATTTTCATGCGGAGTCACCTAGTGCAG,8410 fluorescence intensity (a.u.)
10,CTCGCTTTTCTCTTTTTTGATACTGTCTCGTGGTTTCTTGCGGAGTCACCTAGTGCAG,18400 fluorescence intensity (a.u.)
11,TCTGTATATAAGGCCTGATTTAGTTCCCAAATTTTTTTTCCGGAGTCACCTAGTGCAG,8100 fluorescence intensity (a.u.)
12,CTGAGTGGCTGGGTGGGGTAGTGAAAAAAATCATCGCGCGCGGAGTCACCTAGTGCAG,18200 fluorescence intensity (a.u.)
13,CACAGATCCACTCCATTGCTTCACTACTGCTTTGCTTTTGCGGAGTCACCTAGTGCAG,11000 fluorescence intensity (a.u.)
14,GTTGTTGACTTTTTAAAATTTGTTTGACCATTCATCTTATCGGAGTCACCTAGTGCAG,23100 fluorescence intensity (a.u.)
15,ATTCAGTGGATCCTGCTGCTCAAACTTTGCTGACTGAATTCGGAGTCACCTAGTGCAG,8820 fluorescence intensity (a.u.)
16,GTGGTGGAGGAGGAGGAGGAGGATGAGGAGGAAGCGGCTGCGGAGTCACCTAGTGCAG,8570 fluorescence intensity (a.u.)
17,AGGCGCTCCATAGGCCTCGTCATCTTCACAGTCACACACCCGGAGTCACCTAGTGCAG,11200 fluorescence intensity (a.u.)
18,TTTGATCTTGTGGTGGTTTGGGTGATCGGTGGCGATGGGGCGGAGTCACCTAGTGCAG,11000 fluorescence intensity (a.u.)
19,ATATTACTGGTGTTTACTTGCTTTTCTTTTTTTAAAAAAACGGAGTCACCTAGTGCAG,9160 fluorescence intensity (a.u.)
20,AATACTACCTCCGTTTTAAAATGTTTGACGCCGTTGATATCGGAGTCACCTAGTGCAG,8440 fluorescence intensity (a.u.)
21,GTCGTTCGCTCTTTTATCCTTTTCGGACAATTTCACTTTCCGGAGTCACCTAGTGCAG,19200 fluorescence intensity (a.u.)
22,GGTGACGGCTGGTGTGGGTGTAGGGTGGCCGCGCGGTACGCGGAGTCACCTAGTGCAG,9460 fluorescence intensity (a.u.)

row,Sequence,binding signal
1,GCCGCGCACGCCGTCATCTCTTTTTCGTTCCATACTTCTCCGGAGTCACCTAGTGCAG,10700 fluorescence intensity (a.u.)
2,GCTTCTACAATCGGATGGATTCACCATTGATTCTCGTTTTCGGAGTCACCTAGTGCAG,8940 fluorescence intensity (a.u.)
3,AATAGATGACGTTGTTGACTTTTTCTCATATGTTTGACCACGGAGTCACCTAGTGCAG,13000 fluorescence intensity (a.u.)
4,CACTAGTTTTAGTTACTAACTTATGGCTCTTGTGCTATCACGGAGTCACCTAGTGCAG,8070 fluorescence intensity (a.u.)
5,TATGACGCCGTTGACTTATTGACTAACGTTTGACCATTCGCGGAGTCACCTAGTGCAG,21500 fluorescence intensity (a.u.)
6,GGGCTTGTTGGGGTTGCTGTGGTAGCCGGGAGGGAGGGGACGGAGTCACCTAGTGCAG,28500 fluorescence intensity (a.u.)
7,TACCGTCGTGCTCCATCAATTCCATCTCCACGTGTTATTGCGGAGTCACCTAGTGCAG,10900 fluorescence intensity (a.u.)
8,AAACTTCCCCGCGTACGATGACGCCAATACACATACATATCGGAGTCACCTAGTGCAG,10700 fluorescence intensity (a.u.)
9,CTCTCTCACTCTTCTCCCTCTTCTCACCACCAGACGCCATCGGAGTCACCTAGTGCAG,8850 fluorescence intensity (a.u.)
10,CTCCTTTTGCGCTGCTTCTCCTCGCCGCCACCGTGTAGCGCGGAGTCACCTAGTGCAG,8230 fluorescence intensity (a.u.)
11,TATATGTTTGGCGCTCAAAACCTAATAGTAGTTCTTATGTCGGAGTCACCTAGTGCAG,8300 fluorescence intensity (a.u.)
12,GTCTCGTGGCACCTCAATTTATTAATCACTACCCCTATACCGGAGTCACCTAGTGCAG,8710 fluorescence intensity (a.u.)
13,CCCGTGTCTTCCCAACCACGTTGACCACGACTTTTTCGTTCGGAGTCACCTAGTGCAG,9480 fluorescence intensity (a.u.)
14,ATCCTGGACTATGGCTTTCTCTCGTAGCACGATTTTTCTTCGGAGTCACCTAGTGCAG,10600 fluorescence intensity (a.u.)
15,TCCGACATGCTGCCCTCGATCGAGCTCATCCATCGGCCCTCGGAGTCACCTAGTGCAG,9550 fluorescence intensity (a.u.)
16,TTGGCTCGAGGCGGGGCTGGTTGGTTGGTTGGTTTGGTGGCGGAGTCACCTAGTGCAG,14600 fluorescence intensity (a.u.)
17,ATTTGACACCGTTAACCTTTTAGCACATGTTTGACCGTTCCGGAGTCACCTAGTGCAG,11900 fluorescence intensity (a.u.)
18,TGGGTTTGTGGGTTATGTTTCGGTGCGTGCCGATAGTATACGGAGTCACCTAGTGCAG,14300 fluorescence intensity (a.u.)
19,ATCCGCAGACCAAGTCAACACTGCTACGTGAACACCACATCGGAGTCACCTAGTGCAG,9850 fluorescence intensity (a.u.)
20,TTTTATATCCCTCACCGTACGATCCAACGTTCCGATTTCTCGGAGTCACCTAGTGCAG,8890 fluorescence intensity (a.u.)
21,TTGTGTATTGGTGCTGTCGGTGCATGGGTGGTGGTTTTTTCGGAGTCACCTAGTGCAG,20700 fluorescence intensity (a.u.)
22,GAGATATCGTTGACTTTTAGCATAACATAGACCATTCAGCCGGAGTCACCTAGTGCAG,18300 fluorescence intensity (a.u.)

row,Sequence,binding signal
1,GATAGGGTTAGGGTTAGGGTTTTCCCTGGTCCGCATCTTCCGGAGTCACCTAGTGCAG,9320 fluorescence intensity (a.u.)
2,AAATACAACTTTGACTTTTTGTTTCTTTAAAAATATTTATCGGAGTCACCTAGTGCAG,9920 fluorescence intensity (a.u.)
3,CGCGGTGTGCCGGGGAGGGAGGTGGTGGTTGAGGTTGAGGCGGAGTCACCTAGTGCAG,11700 fluorescence intensity (a.u.)
4,GGTCCCGTTCCGATCCTCACTCGGTCACTCATCTTTCCTTCGGAGTCACCTAGTGCAG,8730 fluorescence intensity (a.u.)
5,GGAGTATATAAATATATATATTAAATACAACTCTAGACTACGGAGTCACCTAGTGCAG,26700 fluorescence intensity (a.u.)
6,CTTTCTTATTGACTATTTTATTATTTGAGGTCATTTAGGGCGGAGTCACCTAGTGCAG,9310 fluorescence intensity (a.u.)
7,GGATATCCGGTTTTGTGGTTGGGTGACGATTTTGTAATTCCGGAGTCACCTAGTGCAG,9010 fluorescence intensity (a.u.)
8,CAGCCACCTCCTCCTCTTCTTCCCCAACTTTCTGCTTGATCGGAGTCACCTAGTGCAG,9300 fluorescence intensity (a.u.)
9,GGAGCGATGACGTTCTATACCTTCGGCCTTCGTTTGACCGCGGAGTCACCTAGTGCAG,10600 fluorescence intensity (a.u.)
10,ACTTAGGAGAGATTGCCTGAGTGCCATCTTTTTTGTATCTCGGAGTCACCTAGTGCAG,8960 fluorescence intensity (a.u.)
11,TCCTCTCTGTCTCCGCCGATCTGCTCTGCCGCGACGCGCCCGGAGTCACCTAGTGCAG,8180 fluorescence intensity (a.u.)
12,CTGCCGCGCTTCGTCGCCGCGCTCGCCCGTCTTTCGCTCTCGGAGTCACCTAGTGCAG,8230 fluorescence intensity (a.u.)
13,ACTTCAGATGTTTCTTGTTCCTACACTTCGCTGCTTCAGTCGGAGTCACCTAGTGCAG,11800 fluorescence intensity (a.u.)
14,CCCCGGAAGGGGCGGGGAGGGGAGGGCGGCAGCGGCGCCGCGGAGTCACCTAGTGCAG,18500 fluorescence intensity (a.u.)
15,ATCGTACCATTATTCAAAATTTTAAATAGTTACATGTTCACGGAGTCACCTAGTGCAG,8120 fluorescence intensity (a.u.)
16,AATTACTATAACACATCTTCCTAACAAATGCACCTCAATACGGAGTCACCTAGTGCAG,8050 fluorescence intensity (a.u.)
17,TGACTTTTTATCATATGTTTGACCGTTCGTCTTATTCAAACGGAGTCACCTAGTGCAG,10900 fluorescence intensity (a.u.)
18,ACAACACGCCGCCTCGCCTGCCCATCCCGTCCAACCCACGCGGAGTCACCTAGTGCAG,9200 fluorescence intensity (a.u.)
19,AAATTTAGGTGGAGGGGTGTGGGCGGTTTCGTGCAAAAATCGGAGTCACCTAGTGCAG,19100 fluorescence intensity (a.u.)
